The record followed here is PubChem BioAssay AID504465 (National Center for Advancing Translational Sciences (NCATS), 2011).

The campaign covered roughly 2,100 compounds. About 210 (10%) were called active. About 53% were inconclusive and are not listed. The call rests on the fitted dose curve; in most records, active means well fitted inhibition curve with a large enough effect; inconclusive means small, poorly fitted or top-dose-only effect, or effect the other way; inactive means no such curve, though single readings can be large or run the other way. The list shows a part of the results.
Potency means the concentration at half of the fitted maximal effect.

This experiment in a line: IN Cell qHTS Assay for Inhibitors of the mTORC1 Signaling Pathway in MEF (Tsc2-/-, p53-/-) Cells: Sytravon. Further: nearly all actives have a fitted effect of over 60% in size.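 On activity, negative = inhibition: plate controls were DMSO wells for no effect and 7.5 nM rapamycin full pathway inhibition for full effect.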 The note with it: phospho-rpS6 immunofluorescence, 24 h; series mostly up to 38.3 µM; activity, negative = inhibition: at the top concentration. In short, it runs like this:
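Tsc2-/-, p53-/- MEFs (empty-vector) treated with compound 24 h at 37 degree Celsius, then fixed and stained for phospho-rpS6 Ser235/236 (Alexa-488) plus Hoechst. Reported as % positive cells, thresholds set against 7.5 nM rapamycin and DMSO wells.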
(In general: qHTS replaces the single test concentration by a dilution series.)
Consider `COc1ccc(NC(=O)CSc2nc(-c3ccco3)cc(C(F)(F)F)n2)cc1Cl`, for which the “activity, negative = inhibition” value was -5% (inactive). On the same count and under the same terms, then `CN(C)C1(CNC(=O)COc2ccc(C(C)(C)C)cc2)CCCCC1`, with -7.34% (inactive); and `Cc1ccccc1Cn1nnc2c(=O)[nH]c(C3CCN(C(=O)c4ccccc4Cl)CC3)nc21`, with -11.3% (inactive); and `CCOc1ccccc1NC(=O)Cn1ccn(Cc2ccc(C)cc2)c(=O)c1=O`, with -8.7% (inactive). With `CCc1ccc(N=C2NC(=O)CC(C(=O)Nc3ccc(OC)cc3)S2)cc1` (stereo not drawn), the “activity, negative = inhibition” value is 15.4% (inactive). On to `Cc1ccc(C)c(N2CCN(C(=O)C3CCN(c4nc5ccc(C)cc5[nH]4)CC3)CC2)c1`, for which the “activity, negative = inhibition” value was 0.961% (inactive).

Regarding `CC(C)(C)c1ccc(OCC(=O)NCC2(N3CCOCC3)CCCCC2)cc1`, the “activity, negative = inhibition” value was -38.2% (inactive).

Turning to `CCN(C(=O)CN1C(=O)c2ccccc2Sc2ccc(C(=O)OC)cc21)c1cccc(C)c1`, the “activity, negative = inhibition” value was -1.6% (inactive). As for `CCC1CN(C(=O)N2CCC(C(=O)NCCN(CC)CC)CC2)c2ccccc2O1` (stereo not drawn), the “activity, negative = inhibition” value is -0.799% (inactive). Same read-out and setting: then `Cc1ccc(NC(=O)c2c(C)oc3ccc(O)c(CN4CCCCCC4)c23)cc1`, with -9.84% (inactive); and `Cc1cccc(N2CCN(C(=O)Cn3nc(Cc4cccnc4)c4ccccc4c3=O)CC2)c1C`, with -14.4% (inactive). With `COc1ccccc1Cc1nc2ccccc2nc1SCC(=O)N1CCCCC1`, the “activity, negative = inhibition” value is -12.5% (inactive). Regarding `COc1ccc(-c2nc3cc(NC(=O)Cc4ccc(Cl)cc4)ccc3o2)cc1OC`, the Potency is 3.29 µM (active). As to `COc1ccc(-c2nc(SCC(=O)Nc3c(C)cc(C)cc3C)n[nH]2)cc1`, the “activity, negative = inhibition” value is -15.3% (inactive). Turning to `COc1ccc(-c2ccc(CCC(=O)O)n2-c2ccccc2O)cc1`, the “activity, negative = inhibition” value is -5% (inactive). As to `CCc1cccc(NC(=O)c2ccc(CNS(=O)(=O)c3ccc4c(c3)C(C)(C)C(=O)N4C)cc2)c1`, the “activity, negative = inhibition” value was -6.44% (inactive). On the same count and under the same terms, then `Cc1nc(-c2ccc(F)cc2)sc1CCNC(=O)C(=O)Nc1ccc2c(c1)OCCO2`, with 0.21% (inactive); and `Cc1ccc(CN2CCC(CNC(=O)Nc3ccc(Cl)cc3)C2)cc1` (stereo not drawn), with -64.5% (inactive). As for `CCCC(=O)C1=C(c2ccc(C)cc2)N(C(=O)CCC)n2cnnc2S1`, the “activity, negative = inhibition” value was -8.15% (inactive). Still for that read-out and setting: then `COc1ccc(-c2nc(SCC(=O)NCc3ccccc3Cl)n[nH]2)cc1`, with 5.77% (inactive). In the case of `COc1ccc(NC(=O)c2nc(S(=O)(=O)Cc3ccc(C)cc3)ncc2Cl)cc1`, the Potency was 2.61 µM (active). Regarding `COc1ccc(OCc2nc3c4c(-c5ccccc5)c(-c5ccccc5)oc4ncn3n2)cc1`, the Potency is 4.14 µM (active). The same measure, in the same setting: then `CCS(=O)(=O)c1ncc(Cl)c(C(=O)N(Cc2ccccc2)c2ccc(OC)cc2)n1`, with 3.29 µM (active).

`CCc1ccc(CNC(=O)COc2cc(=O)n(CC)c3ccccc23)cc1`: the “activity, negative = inhibition” value is 8.06% (inactive).

With `Cc1noc(/C=C/N(C)C)c1S(=O)(=O)N1CCCC(C(=O)Nc2ccc(F)cc2F)C1` (stereo not drawn), the “activity, negative = inhibition” value was 10.5% (inactive). Regarding `CC(C)C(=O)OC1=CN(Cc2ccccc2)S(=O)(=O)c2ccccc21`, the “activity, negative = inhibition” value is 1.95% (inactive). For `Cc1ccc(OCC(=O)NCC2(N3CCN(C)CC3)CCCCC2)cc1`, the “activity, negative = inhibition” value is -19.1% (inactive). Still for that read-out and setting: the figure for `CCN(CC)CCCNc1cc(-c2ccccc2)nc(C)n1` is -25.1% (inactive).

`CCc1ccc(CNC(=O)Cn2nc(-c3ccc(C)cc3)ccc2=O)cc1`: the “activity, negative = inhibition” value is 6.25% (inactive). The same measure, in the same setting: then `CSc1cccc(NC(=O)Cn2cnc(S(=O)(=O)N3CCCC3)c2)c1`, with 0.892% (inactive). Turning to `COc1cccc(NC(=O)Nc2ccc3nc(N4CCN(C)CC4)cc(C)c3c2)c1`, the “activity, negative = inhibition” value is 0% (inactive). For the compound `CCN(CC)S(=O)(=O)c1ccc2c(c1)N(CC(=O)NCCCN1CCN(c3cc(C)ccc3C)CC1)C(=O)CO2`, the “activity, negative = inhibition” value is 0% (inactive). On the same count and under the same terms, the figure for `CC(C)Cc1cc(C(=O)NCc2ccc(Cl)cc2)no1` is 24.7% (inactive); for `O=C(Nc1ccc(F)c(F)c1)c1cc(S(=O)(=O)N2CCc3ccccc32)ccc1F` it is 6.25% (inactive).

Consider `O=C(NCc1ccccc1)c1nc(S(=O)(=O)Cc2ccccc2)ncc1Cl`, for which the Potency is 18.5 µM (active). For `Cc1ccc(Sc2c(C)nn(C(=O)COc3ccccc3)c2C)cc1`, the Potency is 6.56 µM (active).

As for `Cc1ccc(C)c(CN2CCC(CNC(=O)Nc3ccc(Br)cc3F)CC2)c1`, the Potency was 14.7 µM (active).

For the compound `Cc1ccc(NC(=O)Cc2coc3ccc(C(C)C)cc23)cc1Cl`, the “activity, negative = inhibition” value was -9.6% (inactive). Still for that read-out and setting: the figure for `Cc1cccc(-n2c(C)nc3cc(C(=O)NC4CCCCCC4)ccc32)c1` is 6.25% (inactive); for `CCOc1ccccc1NC(=O)c1c(NCc2cccs2)sc2c1CCC(C)C2` (stereo not drawn) it is 0% (inactive). In the case of `CCn1ccc2cc(S(=O)(=O)N3CCCN(C(=O)NCC(C)C)CC3)ccc21`, the “activity, negative = inhibition” value was -7.24% (inactive). The same measure, in the same setting: then `Cc1cccc(C)c1NC(=O)c1cc(S(=O)(=O)N2CCCc3ccccc32)ccc1F`, with 6.25% (inactive); and `COc1ccc(CNc2oc(/C=C/c3cc(OC)c(OC)c(OC)c3)nc2C#N)cc1`, with -17.5% (inactive).

Turning to `Cc1ccc(CNc2nc3c(c(=O)n(C)c(=O)n3C)n2Cc2ccc(Cl)cc2)cc1`, the “activity, negative = inhibition” value was -29.3% (inactive).

For the compound `CC1CCCN(CCCNC(=O)c2cc(Sc3ccc(F)cc3)nc3ccccc23)C1` (stereo not drawn), the “activity, negative = inhibition” value is 6.25% (inactive). The same measure, in the same setting: then `CC1=Nc2cc(C(=O)NC(C)C)ccc2Sc2ccc(C)cc21`, with -21.1% (inactive). The same measure, in the same setting: then `Cc1ccc(-c2csc(-c3cc4c([nH]c3=O)CC(c3ccccc3)CC4=O)n2)cc1` (stereo not drawn), with 13.1% (inactive); and `CCOCCCNC(=O)C1CCN(c2nc3ccc(Cl)cc3[nH]2)CC1`, with 20.5% (inactive).
